Values joined by “and” are separate entries in the source; they are usually repeats but may differ in a detail not shown here. Equal values may be shown once. Screen size: about 290,000 compounds; about 50 (0.02%) were called active.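 Rule for the calls: active = displacement of at least 50% at 20 µM, with a fluorescence ratio check between 0.3 and a set limit; inactive = the rest.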 Many of the other results were omitted from the sample, so actives are more common in it than they were. Measured potencies and affinities stand elsewhere.
biological target: E3 ubiquitin-protein ligase SIAH1 (Homo sapiens) (UniProt Q8IUQ4); experiment: Siah-1 peptide-binding antagonists, primary screen, biochemical, fluorescence polarization, rhodamine-plectin, uHTS (AID 1817); details: Siah-1 / rhodamine-plectin peptide fluorescence polarization; at 20 µM; stronger effect = higher value;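 note: plate controls were Siah plus tracer with DMSO for no effect and tracer alone without Siah for full effect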
Sequence (Q8IUQ4 whole entry, looked up): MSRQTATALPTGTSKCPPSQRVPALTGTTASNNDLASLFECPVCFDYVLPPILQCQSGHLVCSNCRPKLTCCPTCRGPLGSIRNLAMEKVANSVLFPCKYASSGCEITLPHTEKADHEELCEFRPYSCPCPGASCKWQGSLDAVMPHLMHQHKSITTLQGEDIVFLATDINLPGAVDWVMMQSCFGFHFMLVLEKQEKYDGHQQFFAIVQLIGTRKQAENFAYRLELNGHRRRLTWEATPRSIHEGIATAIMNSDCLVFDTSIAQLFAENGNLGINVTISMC

displacement, active:
Cc1nc(N)sc1-c1csc(Nc2ncccn2)n1 57.3%
Oc1c(/C=N/Nc2cccc3cccnc23)ccc2ccccc12 93.1%
O=c1cc2oc3cc(O)c(O)cc3c(-c3ccccc3O)c-2cc1O 83.3%
CCOC(=O)C(C(=O)OCC)c1cc(Br)c2noc3c2c1C(=O)c1ccccc1-3 102%
COc1ccc(CCn2c(N)c(C(=O)NCc3ccco3)c3nc4ccccc4nc32)cc1 57.5%
CCCn1c(=C(C#N)C#N)s/c(=C2\C=Cc3ccccc3N2CC)c1=O 65.1%
CCc1nnc(NS(=O)(=O)c2ccc(NC(=S)NC(=O)/C=C/c3ccc(OC)cc3)cc2)s1 51.9%
O=C(Nc1ccc(S(=O)(=O)Nc2nccs2)cc1)/C(=C/c1ccccc1Cl)NC(=O)c1ccccc1 54.4%
CC(C)(C)c1nnc(N/N=C/c2ccccc2)n(N)c1=O 51.9%
CN(C)C(=O)c1ccc2c(c1[N+](=O)[O-])C(=O)c1ccccc1C2=O 60.6%

displacement, inactive:
Cc1ccc(NC(=O)CCC(=O)OCc2ccc(Br)cc2)cc1 1.1%
Cc1nn(C)c(Oc2cccc(C(F)(F)F)c2)c1C=O -3.5%
O=C(Nc1ccc(Nc2ccncc2)cc1)c1ccc(Nc2ccnc3ccc([N+](=O)[O-])cc23)cc1[N+](=O)[O-] 17.2%
COc1cc(NS(=O)(=O)c2ccc(NC(=O)/C(=C/c3ccccc3Cl)NC(=O)c3ccccc3)cc2)nc(OC)n1 13.9%
Cc1ccsc1/C=N/N=C/c1sccc1C -9.3%
O=c1cc(-c2ccccc2)[nH]n1-c1ccc([N+](=O)[O-])cc1 -0.2%
CN1C(=O)NC(c2ccccc2[N+](=O)[O-])C2=C1CC(C)(C)CC2=O (stereo not drawn) 4.2%
CC(C)N1CCC(N2CCN(C/C=C/c3ccc(F)cc3)CC2CCO)CC1 (stereo not drawn) 12%
CC(=O)Nc1cccc(Oc2ncccc2[N+](=O)[O-])c1 -3%
CCOC(=O)C1(S(=O)(=O)c2ccc(Cl)cc2)CCN(Cc2ccc(C)cc2)CC1 -0.2%
Cc1c2cc(O)c(=O)cc-2oc2cc(O)c(O)cc12 70.1% and 99.1%
COc1cc(OC)c(-c2c3cc(O)c(=O)cc-3oc3cc(O)c(O)cc23)cc1OC 48%
COCCCNc1oc(-c2ccccc2Cl)nc1C#N -5.3%
COc1cccc(CNC(=O)C2CCCN(S(=O)(=O)c3c(C)n[nH]c3C)C2)c1 (stereo not drawn) -0.6%
CCN(CC)CCOC(=O)c1ccc(N/C=C(/C#N)c2nc(-c3ccc4c(c3)OCO4)cs2)cc1 2.3%
O=S(=O)(c1ccc(Cl)cc1)N1CCN(C2CCN(Cc3ccccc3)CC2)CC1 3%
Cc1nc(NC(=S)NC(=O)c2cncc(Br)c2)ccc1Br -7%
COc1cccc(OCc2cc(C(=O)NC3CCOCC3)no2)c1 1.4%
CC(NC(=O)C(=O)c1cn(CC(=O)N2CCOCC2)c2ccccc12)c1ccccc1 (stereo not drawn) 1.9%
O=C1C=C(Nc2ccccc2)c2ccccc2C1=O 45.4%
CSc1ccc(/C=C/C(=O)N2CCCN(C)CC2)cc1 4%
Cc1oc2c(C)c3oc(=O)c(CC(=O)N[C@@H](CC(C)C)C(=O)N[C@@H](Cc4ccccc4)C(=O)O)c(C)c3cc2c1C 30.3%
C[C@@H](C[C@@H](O)[C@H](O)C(C)(C)O)[C@@H]1CC[C@]2(C)C3=CC[C@H]4C(C)(C)C(=O)CC[C@]4(C)[C@H]3CC[C@@]12C 2.8%
CCc1nnc(NS(=O)(=O)c2ccc(NC(=S)NC(=O)/C=C/c3ccccc3)cc2)s1 11.7%
CC(C)c1ccccc1NC(=S)N(C)C -9.8%
COc1cccc(C(C(=O)NC2CCCCC2)N(C(=O)c2cccs2)c2ccc3c(c2)OCO3)c1 (stereo not drawn) -1%
COc1ccccc1N(CC(=O)NCCSc1ccc(Cl)cc1)S(C)(=O)=O -0.3%
Oc1ccc(/C=N/Nc2cccc3cccnc23)c(O)c1 -3.9%
Cn1c(Cl)c(/C=N/OC(=O)c2ccccc2Cl)c2ccccc21 -1.7%
O=C(NCc1ccc(F)cc1)c1cc(-c2cccs2)on1 3.6%
Cc1ccc(-n2nnc3c(=O)n(CC(=O)NCC4CCCO4)cnc32)cc1 (stereo not drawn) -0.3%
COc1ccc(CCn2c(N)c(C(=O)NCc3ccco3)c3nc4ccccc4nc32)cc1OC -1.3%
CC1=C(C#N)c2nc(N)c(C#N)c(C)c2/C1=C\c1ccc(C)cc1 -2.8%
Cn1c(Cc2csc(N)n2)nnc1SCC(=O)NC1CCCCC1 0.1%
C=CCn1c(SCCC)nc(O)cc1=O 3%
CCCN1C(=O)/C(=c2\s/c(=C3\C=Cc4ccccc4N3CC)c(=O)n2-c2ccccc2)SC1=S -1.6%
Cc1ccc(NC(=O)Nc2cnccn2)cc1 -0.7%
Oc1ccccc1/C=N/NC(=S)NC1CC2CC1C1C=CCC21 (stereo not drawn) 2.4%
O=C(CN1C(=O)N/C(=C\c2ccccc2OCc2ccc(C(=O)O)cc2)C1=O)Nc1ccc(F)cc1 1.1%
Cc1cccc(N2CCN(C(=O)c3ccc(NC(=O)C4CCCO4)cc3)CC2C)c1 (stereo not drawn) 1.8%
CCN1C(=C(C#N)C#N)C=Cc2ccccc21 8.2%
CC1=C([N+](=O)[O-])C(c2ccccc2)NC(=O)N1 (stereo not drawn) -5.5%
Cc1cc(/C=C2\NC(=O)NC2=O)c(C)n1-c1ccc(N2CCOCC2)cc1 -9.1%
CCc1nnc(NS(=O)(=O)c2ccc(NC(=S)NC(=O)/C=C/c3cccs3)cc2)s1 15.5%
O=C(NC1CCCC1)c1ccc(COc2ccccc2Br)o1 2.7%
COc1ccc(OCC(O)CNC(=O)c2ccccc2C(=O)O)cc1 (stereo not drawn) 8.1%
Cc1nc(N)sc1-c1csc(Nc2ccccn2)n1 -1.4%
COC(=O)c1cc2ccccc2oc1=O -2.6%
C/C(=N\NC(=O)c1nnn(-c2nonc2N)c1CN1CCCCC1)c1ccccc1O -0.3%
Cc1cccc(C(=O)NNC(=O)c2ccc(S(=O)(=O)N3CCOCC3)cc2)c1 -3.9%
CCOC(=O)c1[nH]c2ccccc2c1NC(=O)c1ccc(S(=O)(=O)N2CCCCC2)cc1 -3.4%
COC(=O)C(C(=O)OC)C(c1ccccc1)C(C(=O)c1ccccc1)[N+](=O)[O-] (stereo not drawn) 2%
CC(=O)Nc1ccc(C(=S)NCCCO)cc1 -4.5%
CCn1c(SC(C)C(=O)O)nnc1-c1cccnc1 (stereo not drawn) -1.4%
Cc1ccc(O)c(N=Cc2cc(Cc3ccccc3)cc([N+](=O)[O-])c2O)c1 22.9%
O=C(/C=C/c1ccc(OCCCF)cc1)NCc1ccc(Cl)cc1 33.7%
CCc1nnc(NS(=O)(=O)c2ccc(NC(=S)NC(=O)/C=C/c3ccc([N+](=O)[O-])cc3)cc2)s1 12.8%
CCOC(=O)c1sc(=S)n(CC)c1N -0.9%
CCO/C=C1/C(=O)N(CC)c2ccccc21 -7.3%
CC(C)CNS(=O)(=O)c1ccc(CC(C)C)cc1 1.9%
CC(C)(C)c1ccc(C(CC(=O)O)NC(=O)Cc2ccccc2)cc1 (stereo not drawn) 1.2%
COc1cc([N+](=O)[O-])ccc1NC(=S)Nc1cccc(C(=O)O)c1 -2.6%
COc1ccc(-c2nc(CN3CCN(Cc4cccc(F)c4)CC3)c(C)o2)cc1 13.6%
C=CCc1cccc2cc(C(=O)Nc3ccc(NC(C)=O)cc3)c(=O)oc12 9.1%
C=CCc1cccc2cc(C(=O)Nc3ccc(F)cc3)c(=O)oc12 5.1%
O=C(NCc1ccccn1)C1CCN(S(=O)(=O)N2CCCC2)CC1 3.2%
Cc1ccc(NC2=CC(=O)C(=O)c3ccccc32)cc1 3.3%
COC(=O)c1ccc2c(=O)n(CCCN3CCCC3=O)c(=S)[nH]c2c1 -3.7%
COc1cc(OC)c(OC)cc1CN1CCCC(C(=O)c2sccc2C)C1 (stereo not drawn) -6.6%
COC(=O)CCSc1nc(N2CCOCC2)c2c(c1C#N)CC(C)(C)OC2 1.2%
NS(=O)(=O)c1ccc(NC(=O)c2ccc(-c3ccccc3)cc2)cc1 42.1%
Cc1cc(NS(=O)(=O)c2ccc(NC(=O)C(C)Oc3cc(C)c(Cl)c(C)c3)cc2)no1 (stereo not drawn) 0.9%
O=C(COC(=O)c1ccc2c(c1Cl)C(=O)c1ccccc1C2=O)NC1CCCCC1 -2.2%
O=C(Nc1ccc(S(=O)(=O)N2CCOCC2)cc1)c1ccc(F)cc1 10.6%
COc1ccc2c(c1O)C(=O)c1ccccc1C2=O 2.4%
CC1=C(C#N)c2nc(N)c(C#N)c(C)c2/C1=C\c1ccc(OCC(=O)O)c(Cl)c1 0%
COc1ccc(C(CNC(=O)C(C)c2ccc3cc(OC)ccc3c2)N(C)C)cc1 (stereo not drawn) 5.2%
CC(SCc1ccccc1)C(=O)Nc1ccccc1Br (stereo not drawn) -6.3%
CC(NC(=O)C1CCCN(S(=O)(=O)c2cccs2)C1)c1ccccc1 (stereo not drawn) 0.2%
O=C(O)CCNc1cc(N2CCN(C(=O)c3ccco3)CC2)c2noc3c2c1C(=O)c1ccccc1-3 63%
Cc1cccc(C)c1NC(=O)C1CCCN1S(=O)(=O)c1ccc2c(c1)n(C)c(=O)c(=O)n2C (stereo not drawn) 2.2%
O=C(Cn1cnc2c(cnn2-c2ccccc2)c1=O)N1CCN(c2ccc(F)cc2)CC1 0.6%
Oc1ccc(Cl)cc1N=Nc1ccccc1 12.6%

— PubChem BioAssay AID1817 (Sanford-Burnham Center for Chemical Genomics, 2009)
